Screens (PubChem)
Sampled rows, rich in hits. Any-hit rate of the full collection: about 2.3%.
M1 PAM parental = M1 PAM counterscreen hit in parental CHO-K1 cells; ATP EC20, Fluo-8 calcium fluorescence; 0% at ATP EC20, 100% at ATP max; activation, % at 3 µM; actives 0.02% (n = 360,000);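 active = activation above the run cutoff, the mean activation of all test compounds plus 3 SD, cut at about 40% in these data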;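 note: peak over basal fluorescence ratio in a 140 s read after ATP addition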
M1 ag parental = M1 agonist counterscreen hit in parental CHO-K1 cells; activation, % at 3 µM; Fluo-8 calcium fluorescence; scaled to maximal ATP response, vehicle zero; AID 602248; actives 0.48% (n = 360,000); in the data active = activation above about 15%;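 note: untransfected CHO-K1 host cells lacking M1 receptor as counterscreen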
M1 ag = agonists of human M1 muscarinic receptor | activation, % at 3 µM | AID 588814 | actives 0.33% (n = 360,000) | P11229 | CHO-K1 hM1, Fluo-8 calcium fluorescence, agonist mode; 0% DMSO, 100% acetylcholine EC100;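 active = activation above the run's mean compound activation plus 3 SD, cut at about 16% in these data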;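 note: peak over basal fluorescence ratio within a 140 s kinetic read after compound addition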
Target sequence (P11229 whole entry, looked up): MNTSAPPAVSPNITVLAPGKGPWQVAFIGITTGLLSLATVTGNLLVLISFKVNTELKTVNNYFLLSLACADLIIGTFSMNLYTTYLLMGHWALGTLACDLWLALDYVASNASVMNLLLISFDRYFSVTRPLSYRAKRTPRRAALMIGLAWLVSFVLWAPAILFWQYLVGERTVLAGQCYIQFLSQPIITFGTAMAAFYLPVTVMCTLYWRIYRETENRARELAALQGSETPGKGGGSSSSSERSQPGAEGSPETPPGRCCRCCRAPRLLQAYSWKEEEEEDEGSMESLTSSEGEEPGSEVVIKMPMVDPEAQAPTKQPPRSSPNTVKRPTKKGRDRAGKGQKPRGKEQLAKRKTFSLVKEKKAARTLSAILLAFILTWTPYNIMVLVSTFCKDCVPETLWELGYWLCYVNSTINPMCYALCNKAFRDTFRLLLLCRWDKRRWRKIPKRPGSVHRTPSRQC
CHO-K1 Ca antag = nonselective inhibitor or artifact in parental CHO-K1 cells. ATP-induced calcium, Fluo-8 fluorescence. inhibition, % at 3 µM. actives 0.6% (n = 360,000);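 active = inhibition above a per-plate cutoff, the plate's mean sample inhibition plus 3 SD, cut at about 24% in these data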;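 note: 0% = DMSO plus EC80 ATP and 100% = DMSO alone without ATP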
M1 antag = blocks human M1 muscarinic receptor | P11229 | CHO-K1 hM1, Fluo-8 calcium fluorescence, ACh EC80 antagonist | inhibition, % at 3 µM | actives 1.3% (n = 360,000) | AID 588852;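 active = percent inhibition above its own plate's cutoff, namely the mean of that plate's compound wells plus 3 SD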;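 note: peak over basal fluorescence ratio during 140 s after agonist addition; 0% = ACh EC80 plus DMSO and 100% = DMSO alone without agonist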
M1 PAM = human CHRM1 positive allosteric modulation; P11229; CHO-K1 hM1, Fluo-8 calcium fluorescence, ACh EC20; 0% = ACh EC20, 100% = maximal ACh; activation, % at 3 µM; actives 0.088% (n = 360,000); AID 588819; in the data active = activation above about 19%, passing the limit was not always enough
* hit, by the source's call.

SMILES	M1 PAM parental	M1 ag parental	M1 ag	CHO-K1 Ca antag	M1 antag	M1 PAM
O=C(CCCSc1nc2ccccc2[nH]1)N1CCN(c2ccc([N+](=O)[O-])cc2)CC1	12	0	0	-13	43*	-18
Cc1cc(C(c2ccc(O)cc2)c2cc(C)c(O)cc2C)c(C)cc1O	31	11	42*	4	9	9
Cc1onc(-c2ccccc2)c1C(=O)NNC(=S)NC(=O)c1ccc(Br)cc1	-12	65*	75*	-8	7	-18
CCOC(=O)N1CCN(c2ccnc3cc(Cl)ccc23)CC1	-4	4	-12	-12	91*	-38
O=P(CCCCCCCCCP(=O)(c1ccccc1)c1ccccc1)(c1ccccc1)c1ccccc1	-1	6	2	16	32*	-10
CC(C)Cn1c(=O)c(C(=O)Nc2ccncc2)c(O)c2ccccc21	19	0	-7	-8	99*	-24
COc1cc(CNC(=O)c2cc(C(=O)NCc3cc(OC)cc(OC)c3)n(C)n2)cc(OC)c1	-10	1	-3	0	-5	-2
CN(C)CCOC(c1ccc(Cl)cc1)c1ccccn1 (centres undefined)	-4	0	-8	1	42	-24
O=C(Nc1ccccc1)NC1CCCCCCC1	5	2	-3	11	-6	6
CCc1cc(C(=O)OCC(=O)N2CCC(c3ccccc3)=N2)sc1C	11	1	-6	-10	48*	-22
CC(C)Cc1ccc(C(C)C(=O)Nc2ccc(O)cc2)cc1 (centres undefined)	6	29*	54*	34*	50*	-15
O=C(NCC1COc2ccccc2O1)C1CCCN(S(=O)(=O)c2cccc3nsnc23)C1 (centres undefined)	11	4	-1	-9	-4	5
OC(c1ccc(F)c(F)c1)c1nc(-c2cccc(C(F)(F)F)c2)cs1 (centres undefined)	20	2	-5	-9	-5	1
C=CCSc1nc2sc3c(c2c(=O)n1-c1ccccc1)CCN(C)C3	3	4	-8	1	37*	-23
COC(=O)c1cc(S(=O)(=O)N2CCC(c3ccccc3)C2)c[nH]1 (centres undefined)	-4	8	3	3	-4	3
Cc1cc(C)nc(/N=C(\N)Nc2ccc(-c3ccccc3)cc2)n1	-16	27*	5	10	12	-16
COc1ccc(NC(=O)N(C)C[C@@H]2OCc3cnnn3CCCC(=O)N([C@@H](C)CO)C[C@H]2C)c(OC)c1	0	0	-5	-8	-3	-4
CS(=O)(=O)c1ccc(C(=O)Nc2ccc(N3CCCC3)cc2)c(Cl)c1	0	0	-12	-3	0	8
Cc1ccc(O)c(NC(=S)NC(=O)Cc2ccc(Cl)cc2)c1	-20	58*	79*	90*	97*	-26
COc1ccc(CN2CCC(C(=O)c3ccc(Cl)cc3)CC2)cc1	6	1	-9	-3	-5	-1
COc1cccc(-c2ccc(NC(=O)C3CCCN(Cc4cnc(C)n4C)C3)cc2)c1 (centres undefined)	16	6	-4	-6	28	-18
CCCNC(=O)c1cc(C2CCCCN2C(=O)c2cc(OC)c(C)c(OC)c2)on1 (centres undefined)	-10	3	-2	25*	-7	-5
Cc1ccc(Oc2ncnc(N)c2[N+](=O)[O-])cc1	9	0	4	-13	3	14
NC(=O)c1ccc(NC(=O)c2ccc3c(c2)CCN3S(=O)(=O)c2ccccc2)cc1	-24	2	-5	26*	-2	11
Cc1ccc(C(C)C)c(OCCn2ccnc2C)c1	-12	1	-10	6	99*	-30
SMILES	M1 PAM parental	M1 ag parental	M1 ag	CHO-K1 Ca antag	M1 antag	M1 PAM
Cc1cc(C(=O)CN2C(=O)NC(C)(c3ccc(F)c(F)c3)C2=O)c(C)n1C1CC1 (centres undefined)	21	12	22*	-2	-7	5
COc1ccc(OC)c(S(=O)(=O)N2CCC(C(=O)NCc3ccc4c(c3)OCO4)CC2)c1	-14	2	-2	10	5	2
O=C(C1COc2ccccc2O1)N1CCN(c2ccccc2Cl)CC1 (centres undefined)	15	0	-6	-2	-11	9
CC(Sc1ccccc1)C(=O)N/N=C/c1ccccc1 (centres undefined)	-25	0	0	14	12	-7
O=C(Nc1nnc(CCN2CCCCC2)s1)c1ccccc1Cl	11	20*	-7	-5	-14	5
COc1ccccc1C(=O)Nc1ccc2c(c1)nc(CN1CCN(C(C)=O)CC1)n2C	-7	-1	-3	24*	6	-6
O=C(C1CC(=O)N(C2CCCC2)C1)N1CCN(c2ccccc2)CC1 (centres undefined)	8	1	-3	60*	-8	8
CC1CCN(C(=O)Cn2nnc(-c3ccc(N)cc3)n2)CC1	3	0	-2	10	-5	5
Cc1ccccc1C(=O)NNC(=S)NC(=O)c1ccc(Cl)cc1Cl	-13	89*	85*	12	18	-25
CN(Cc1nccs1)C(=O)c1cc(COc2cccc3cnccc23)on1	-15	16*	4	15	23	-10
c1ccc(-c2cnn3c(-c4ccccc4)c(-c4ccccc4)nc3n2)cc1	11	31*	52*	28*	41*	-9
CC(=O)Nc1ccc(-c2ccnc3c2CC(C)(C(=O)Nc2cccc(C(F)(F)F)c2)O3)cc1 (centres undefined)	7	3	-3	-6	9	-8
FC(F)Oc1ccc(NC(=S)NC2CCCCCCC2)cc1	0	14	-6	8	34*	-24
C=CCNC(=S)Nc1ccc(Cl)cc1F	8	16*	-4	8	7	1
Cc1cccc(C)c1-c1ccc(CN2C(CC(C)C)C(=O)N(Cc3cn(CCO)nn3)CCS2(=O)=O)cc1 (centres undefined)	4	7	-3	15	29*	-9
N#Cc1ccc(CN2CCN(C(=O)CNC(=O)Cc3ccccc3)CC2)cc1	-6	1	11	6	6	9
